Results filed as inconclusive are left out. Activity calls are given as the source filed them. Rule as the data show it: active = fluorescence slope change above about 50%; inconclusive = mostly about 31% to 49%; inactive = weaker than that.

In one experiment the target is ATP-dependent translocase ABCB1 (Homo sapiens) (UniProt P08183). The experiment in a line: MDR1 (ABCB1) efflux transporter inhibition, cell-based (AID 377). The conditions noted are these: MDR1-expressing cells, fluorescent substrate accumulation slope; stronger effect = higher value; concentration not given here.
Sequence of ATP-dependent translocase ABCB1 (Homo sapiens) (P08183 whole entry, looked up): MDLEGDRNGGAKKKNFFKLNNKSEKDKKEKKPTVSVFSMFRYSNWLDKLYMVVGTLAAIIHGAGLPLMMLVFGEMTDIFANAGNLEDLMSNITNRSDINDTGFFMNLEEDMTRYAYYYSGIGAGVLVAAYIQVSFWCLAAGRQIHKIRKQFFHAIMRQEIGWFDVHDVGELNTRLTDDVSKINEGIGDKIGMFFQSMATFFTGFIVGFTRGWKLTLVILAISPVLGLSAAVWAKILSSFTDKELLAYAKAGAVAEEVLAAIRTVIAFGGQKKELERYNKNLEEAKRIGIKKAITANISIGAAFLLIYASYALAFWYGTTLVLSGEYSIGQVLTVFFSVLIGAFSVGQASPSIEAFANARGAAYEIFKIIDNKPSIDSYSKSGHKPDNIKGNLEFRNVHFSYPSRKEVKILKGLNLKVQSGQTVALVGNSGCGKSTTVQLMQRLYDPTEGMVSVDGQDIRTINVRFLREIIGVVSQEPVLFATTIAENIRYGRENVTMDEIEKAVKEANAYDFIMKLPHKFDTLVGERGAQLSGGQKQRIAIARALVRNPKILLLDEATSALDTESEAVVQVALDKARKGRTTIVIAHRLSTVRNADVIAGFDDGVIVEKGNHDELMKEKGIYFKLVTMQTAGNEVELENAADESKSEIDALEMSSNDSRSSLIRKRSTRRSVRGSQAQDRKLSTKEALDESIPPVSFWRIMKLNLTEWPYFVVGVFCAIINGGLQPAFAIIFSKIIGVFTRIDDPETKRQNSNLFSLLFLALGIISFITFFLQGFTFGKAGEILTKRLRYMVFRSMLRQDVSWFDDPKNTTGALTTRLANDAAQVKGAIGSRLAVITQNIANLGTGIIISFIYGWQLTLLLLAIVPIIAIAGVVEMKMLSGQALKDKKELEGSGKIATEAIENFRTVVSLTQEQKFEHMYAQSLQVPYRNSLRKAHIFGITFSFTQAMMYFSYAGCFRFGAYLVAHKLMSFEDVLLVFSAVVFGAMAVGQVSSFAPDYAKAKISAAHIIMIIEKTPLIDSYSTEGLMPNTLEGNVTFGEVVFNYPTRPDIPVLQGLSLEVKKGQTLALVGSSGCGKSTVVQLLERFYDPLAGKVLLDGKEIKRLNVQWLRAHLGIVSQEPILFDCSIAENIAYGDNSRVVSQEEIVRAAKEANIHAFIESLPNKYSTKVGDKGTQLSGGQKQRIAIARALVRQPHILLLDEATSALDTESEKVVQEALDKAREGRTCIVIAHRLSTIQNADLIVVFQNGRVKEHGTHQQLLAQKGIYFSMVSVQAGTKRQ
For the compound `CC1=NS(=O)(=O)c2cc(Cl)ccc2N1`, the fluorescence slope change was 82.3% (active).

In the case of `CC1=C(/C=C/C(C)=C/C=C/C(C)=C/C(=O)O)C(C)(C)CCC1`, the fluorescence slope change is 101% (active).

With `CCCCNc1cc(C(=O)O)cc(S(N)(=O)=O)c1Oc1ccccc1`, the fluorescence slope change is 105% (active).

As for `CC(C)C(=O)Nc1ccc([N+](=O)[O-])c(C(F)(F)F)c1`, the fluorescence slope change is 60.9% (active).

Turning to `CS(=O)(=O)OCCCCOS(C)(=O)=O`, the fluorescence slope change was 13.3% (inactive).

Turning to `NNCCc1ccccc1`, the fluorescence slope change is 67.1% (active).

Turning to `CCN(Cc1ccncc1)C(=O)C(CO)c1ccccc1` (centres undefined), the fluorescence slope change was 82.5% (active).

Consider `CCCc1cc(=O)[nH]c(=S)[nH]1`, for which the fluorescence slope change is -6.8% (inactive).

As to `COc1ccc(Cl)cc1C(=O)NCCc1ccc(S(=O)(=O)NC(=O)NC2CCCCC2)cc1`, the fluorescence slope change is 105% (active).

Take `N[C@@H](Cc1cc(I)c(Oc2cc(I)c(O)c(I)c2)c(I)c1)C(=O)O`: the fluorescence slope change was 62.7% (active).

Take `NNC(=O)c1ccncc1`: the fluorescence slope change was 55.1% (active).

Tested on in another experiment: not listed separately
The experiment in a line: polyglutamine-triggered caspase-3 activation inhibitors, cell-based (AID 1583). As to conditions: polyglutamine-induced caspase-3 activation, cell assay; stronger effect = higher value;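 tested at 10 µM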.
Usually inhibition stands for the change of the read-out against control, counted positive when it falls. On to `CC12CC3CC(C)(C1)CC(N)(C3)C2`, for which the inhibition is 12.5%.

In the case of `S=c1nc[nH]c2nc[nH]c12`, the inhibition was 26.7%.

`Oc1c(Cl)cc(Cl)c2cccnc12`: the inhibition stood at 31.4%.

For `OC(Cn1cncn1)(Cn1cncn1)c1ccc(F)cc1F`, the inhibition is -12.6%.

On to `NCCc1ccc(O)c(O)c1`, for which the inhibition stood at 12.5%.

With `CN=C(NC#N)NCCSCc1nc[nH]c1C`, the inhibition is 15.1%.

Consider `CC1COc2c(N3CCN(C)CC3)c(F)cc3c(=O)c(C(=O)O)cn1c23` (centres undefined), for which the inhibition is 10.8%.

As for `O=C(C1CCCCC1)N1CC(=O)N2CCc3ccccc3C2C1` (centres undefined), the inhibition was 2.42%.

Regarding `CCc1cc(C(N)=S)ccn1`, the inhibition came out at 13.5%.

On to `CC1=C(/C=C/C(C)=C/C=C/C(C)=C/C(=O)O)C(C)(C)CCC1`, for which the inhibition was determined as 16%.

As for `CCCCNc1cc(C(=O)O)cc(S(N)(=O)=O)c1Oc1ccccc1`, the inhibition worked out at 4.16%.

In the case of `O=c1[nH]cnc2[nH]ncc12`, the inhibition turned out to be 14.4%.

Regarding `O=C1c2c(O)ccc(O)c2C(=O)c2c(NCCNCCO)ccc(NCCNCCO)c21`, the inhibition was determined as 63.3%.

For `O=C(O)c1cc(=O)c2c(OCC(O)COc3cccc4oc(C(=O)O)cc(=O)c34)cccc2o1`, the inhibition is -4.9%.

Consider `CC(C)C(=O)Nc1ccc([N+](=O)[O-])c(C(F)(F)F)c1`, for which the inhibition is 28.6%.

Consider `CC(COc1ccccc1)N(CCCl)Cc1ccccc1` (centres undefined), for which the inhibition came out at 31.4%.

Take `CC(=O)CC(c1ccccc1)c1c(O)c2ccccc2oc1=O` (centres undefined): the inhibition was 17%.

For `NS(=O)(=O)c1cc2c(cc1Cl)NCNS2(=O)=O`, the inhibition was -3.39%.

Take `CS(=O)(=O)OCCCCOS(C)(=O)=O`: the inhibition was 27.2%.

On to `NNCCc1ccccc1`, for which the inhibition turned out to be 3.3%.

`CC1Cc2ccccc2N1NC(=O)c1ccc(Cl)c(S(N)(=O)=O)c1` (centres undefined): the inhibition amounted to 11.1%.

For `CC(C)Cc1ccc(C(C)C(=O)O)cc1` (centres undefined), the inhibition is -4.83%.

Take `N[C@@H]1CONC1=O`: the inhibition was 3.67%.

Turning to `CCN(Cc1ccncc1)C(=O)C(CO)c1ccccc1` (centres undefined), the inhibition was determined as 24.2%.

As for `CCCc1cc(=O)[nH]c(=S)[nH]1`, the inhibition was -28.5%.

With `O=C(O)c1cccnc1`, the inhibition was found to be 1.52%.

With `CC(C[N+](C)(C)C)OC(N)=O` (centres undefined), the inhibition is 18.5%.

As to `COc1ccc(Cl)cc1C(=O)NCCc1ccc(S(=O)(=O)NC(=O)NC2CCCCC2)cc1`, the inhibition stood at 0.35%.

As for `NNC(=O)c1ccncc1`, the inhibition is -15%.

Tested on in another experiment: not listed separately
The experiment in a line: suppressors of polyQ aggregation in yeast, 75Q-TubU reporter (AID 1593). The conditions noted are these: Yeast 75Q polyglutamine aggregation reporter.
`CC12CC3CC(C)(C1)CC(N)(C3)C2` gave a score of 1.59.

In the case of `S=c1nc[nH]c2nc[nH]c12`, the score came out at 1.45.

`Oc1c(Cl)cc(Cl)c2cccnc12` displayed a score of -0.52.

`OC(Cn1cncn1)(Cn1cncn1)c1ccc(F)cc1F` showed a score of 0.67.

`NCCc1ccc(O)c(O)c1` showed a score of 1.44.

Regarding `CN=C(NC#N)NCCSCc1nc[nH]c1C`, the score worked out at 1.08.

`CC1COc2c(N3CCN(C)CC3)c(F)cc3c(=O)c(C(=O)O)cn1c23` (centres undefined) displayed a score of 1.04.

Take `O=C(C1CCCCC1)N1CC(=O)N2CCc3ccccc3C2C1` (centres undefined): the score is 0.82.

`CCc1cc(C(N)=S)ccn1` gave a score of 1.02.

`CC1=C(/C=C/C(C)=C/C=C/C(C)=C/C(=O)O)C(C)(C)CCC1` had a score of 0.91.

In the case of `CCCCNc1cc(C(=O)O)cc(S(N)(=O)=O)c1Oc1ccccc1`, the score came out at 1.19.

`O=c1[nH]cnc2[nH]ncc12` registered a score of 1.09.

`O=C1c2c(O)ccc(O)c2C(=O)c2c(NCCNCCO)ccc(NCCNCCO)c21`: the score is -2.9.

Consider `O=C(O)c1cc(=O)c2c(OCC(O)COc3cccc4oc(C(=O)O)cc(=O)c34)cccc2o1`, for which the score is 1.69.

As for `CC(C)C(=O)Nc1ccc([N+](=O)[O-])c(C(F)(F)F)c1`, the score came to 0.95.

Turning to `CC(COc1ccccc1)N(CCCl)Cc1ccccc1` (centres undefined), the score is 0.5.

Regarding `CC(=O)CC(c1ccccc1)c1c(O)c2ccccc2oc1=O` (centres undefined), the score was 0.72.

For `NS(=O)(=O)c1cc2c(cc1Cl)NCNS2(=O)=O`, the score came to 1.21.

As for `CS(=O)(=O)OCCCCOS(C)(=O)=O`, the score came to 1.46.

For `NNCCc1ccccc1`, the score was determined as 0.97.

The compound `CC1Cc2ccccc2N1NC(=O)c1ccc(Cl)c(S(N)(=O)=O)c1` (centres undefined) came in with a score of 1.1.

Regarding `CC(C)Cc1ccc(C(C)C(=O)O)cc1` (centres undefined), the score was 0.01.

`N[C@@H]1CONC1=O`: the score came to 1.72.

Compound `CCN(Cc1ccncc1)C(=O)C(CO)c1ccccc1` (centres undefined) returned a score of 1.22.

`CCCc1cc(=O)[nH]c(=S)[nH]1`: the score was found to be 1.06.

The compound `O=C(O)c1cccnc1` returned a score of 1.31.

With `CC(C[N+](C)(C)C)OC(N)=O` (centres undefined), the score was 1.26.

In the case of `COc1ccc(Cl)cc1C(=O)NCCc1ccc(S(=O)(=O)NC(=O)NC2CCCCC2)cc1`, the score was -0.18.

As for `NNC(=O)c1ccncc1`, the score is 1.32.

The values above are taken from PubChem BioAssay.
